From PubChem
Tau ThT inhib – blocks human tau fibril formation measured by thioflavin T | P10636 | recombinant tau K18 P301L, heparin-induced fibrillization, ThT fluorescence | Potency, µM (highest dose often 57.4 µM), usual class: inhibitors | actives 2.1% (n = 270,000) | AID 1460; note: nearly all actives have a fitted effect of over 55% in size
Target sequence (P10636 561-689 P618L limits assumed): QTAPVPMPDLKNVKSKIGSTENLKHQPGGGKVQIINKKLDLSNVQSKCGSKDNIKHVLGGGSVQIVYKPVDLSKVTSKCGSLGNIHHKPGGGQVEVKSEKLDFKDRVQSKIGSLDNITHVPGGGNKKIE
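In this qHTS, human K18 P301L tau is incubated with compound and heparin for 6 hr at 37 C, and Thioflavin T fluorescence then reports fibril load.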
Gal4-VP16 FLuc – Gal4-VP16 reporter inhibition counter-screen | Drosophila S2 Gal4-VP16 UAS-luciferase, luminescence, 20 h | Potency, µM (top dose mostly 53.6 µM), usual class: inhibitors | actives 3.5% (n = 310,000);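 note: Gal4-VP16 expression switched on by copper sulfate through the metallothionein promoter; nearly all actives have a fitted effect of over 50% in size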
Tau FP inhib – tau fibrillization inhibition (FP). Potency, µM (top dose mostly 57.7 µM), hits mostly inhibitors. K18 P301L tau heparin fibrillization, Alexa594 FP, 6 h. actives 0.39% (n = 280,000). P10636; note: nearly all actives have a fitted effect of over 55% in size
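Human K18 P301L fragment (15 uM unlabeled plus 0.24 uM Alexa 594-labeled) in 100 mM sodium acetate pH 7 with compound, aggregation induced by 20 uM heparin for 6 hr at 37 C. ThT (30 uM) added for 1 hr, then Alexa 594 FP read.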
Tau fluor counter – counter-screen for tau fibril formation inhibitors; tau K18 P301L Alexa594 fluorescence, heparin fibrillization; Potency, µM (highest dose often 57.7 µM); actives 0.93% (n = 280,000); AID 1463; note: nearly all actives have a fitted effect of over 55% in size
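Human tau K18 P301L (15 uM unlabeled, 0.24 uM Alexa 594-labeled) in 100 mM sodium acetate pH 7 with 20 uM heparin, 6 hr at 37 C. ThT 30 uM added, 1 hr ambient; Alexa 594 FP and total fluorescence read at 555/632 nm.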
RORgamma inh – inhibitors of mouse ROR gamma transcriptional activity | Drosophila S2 Gal4-RORgamma UAS-luciferase reporter, 20 h | Potency, µM (highest dose often 53.6 µM), hits mostly inhibitors | P51450 | actives 5.4% (n = 310,000); note: nearly all actives have a fitted effect of over 60% in size
Target sequence (P51450 whole entry, looked up, the tested form may be a part): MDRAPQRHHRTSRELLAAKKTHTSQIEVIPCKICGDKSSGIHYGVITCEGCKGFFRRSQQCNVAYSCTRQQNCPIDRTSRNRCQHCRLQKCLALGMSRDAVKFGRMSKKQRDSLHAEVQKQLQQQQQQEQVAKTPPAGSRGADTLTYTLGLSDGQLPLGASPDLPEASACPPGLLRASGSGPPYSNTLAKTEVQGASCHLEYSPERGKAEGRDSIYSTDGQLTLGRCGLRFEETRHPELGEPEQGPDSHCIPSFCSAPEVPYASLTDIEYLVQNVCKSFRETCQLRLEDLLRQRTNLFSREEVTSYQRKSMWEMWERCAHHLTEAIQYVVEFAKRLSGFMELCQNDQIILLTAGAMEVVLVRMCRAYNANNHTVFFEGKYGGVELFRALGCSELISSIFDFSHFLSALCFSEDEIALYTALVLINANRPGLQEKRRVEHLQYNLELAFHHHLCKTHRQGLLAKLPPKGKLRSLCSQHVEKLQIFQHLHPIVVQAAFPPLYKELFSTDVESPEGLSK
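Luminescence from a UAS-regulated Photinus luciferase reporter in stably transfected Drosophila Schneider cells is measured; decreased signal marks ROR gamma inhibition. Fusion expression is induced by 700 uM copper sulfate for 20 hr.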
Hits are given with their value; 0 = inactive; ? = inconclusive; - = not tested or not shown; [ ] = dose if it differs, or a comment. Sampled rows, rich in hits. Any-hit rate of the full collection: about 7.3%. Calls come from the whole dose curve; as a rule, active = well fitted curve in the direction sought with a large enough effect; inconclusive = small, poorly fitted or top-dose-only effect, or another doubt; inactive = no such curve, though single readings can be large; an effect the other way counts as inactive or inconclusive.

SMILES	Tau ThT inhib	Gal4-VP16 FLuc	Tau FP inhib	Tau fluor counter	RORgamma inh
COc1ccc(S(=O)(=O)NCc2ccc3c(c2)CCN3C(=O)c2ccc(C)cc2)cc1Cl	0	-	0	0	-
Oc1ccc(Br)cc1-c1cc(-c2ccco2)[nH]n1	0	16µM	?	?	13µM
CC(=O)O[C@H]1C(=O)[C@@]2(C)C([C@H](OC(=O)c3ccccc3)[C@]3(O)C[C@H](OC(=O)[C@H](O)[C@@H](NC(=O)c4ccccc4)c4ccccc4)C(C)=C1C3(C)C)[C@]1(OC(C)=O)CO[C@@H]1C[C@H]2O (some centres undefined)	-	20µM	-	-	?
O=C(/C=C/c1ccco1)NCC1CCCO1 (centres undefined)	14µM	0	?	0	0
Cc1ccc(NC(=O)c2c(-c3c(F)cccc3Cl)noc2C)cc1F	0	0	0	0	?
COc1ccc(OC)c2[nH]c(C(=O)N/N=C/c3ccccc3O)cc12	-	5µM	-	-	4µM
CCN(CC(=O)Nc1cccc(F)c1)Cc1nc2ccccc2c(=O)[nH]1	0	?	0	0	?
O=C1CC(c2ccccc2)Cc2[nH]c(=O)c(-c3nc(-c4ccc(F)cc4)cs3)cc21 (centres undefined)	?	-	0	?	-
O=c1c2ccccc2[nH]c(=S)n1CCC1=CCCCC1	0	1.4µM	0	0	1.6µM
CCCCNC(=S)NC(=O)c1ccc([N+](=O)[O-])cc1	?	?	0	0	4.47µM
CCCCc1ccc(NC(=S)N2CCN(C)CC2)cc1	-	?	-	-	11µM
O=C(CN1C(=O)NC2NC(=O)NC21)N/N=C/c1ccccc1F (centres undefined)	0	0	0	0	0
Cc1ccc(CNC2CCCCC2)s1	-	0	-	-	0
CCOc1cccc(-c2c(C(=O)N/N=C/c3ccc(C)o3)nnn2-c2nonc2N)c1	-	?	-	-	10µM
COc1ccc(N=Cc2[nH]c3ccccc3c2O)cc1	17.8µM	?	?	0	0
C=CCn1c(=O)c2c(nc(-c3ccccc3)n2C)n(C)c1=O	0	-	0	0	-
CCC(C)Nc1nc2c(c(=O)[nH]c(=O)n2C)n1Cc1ccc(F)cc1 (centres undefined)	0	-	0	0	-
COCCNC(=S)NNc1ccc(Cl)c(C(=O)O)c1	?	0	?	0	0
COCCNC(=S)N/N=C(\C)c1ccc(Cl)c(Cl)c1	0	4.47µM	0	0	2.82µM
COc1ccc(CCn2c(O)cc3nn(-c4nc5ccccc5s4)c(=O)c-3c2C)cc1	17.8µM	0	0	?	0
Cc1ccc2c(c1)c(N=NC(N)=S)c(O)n2Cc1ccccc1	0	2.5µM	0	0	1.6µM
Cn1cc(CCC(=O)N2CCCC(N3CCN(c4ccccc4F)CC3)C2)cn1 (centres undefined)	-	0	-	-	0
COc1ccccc1CNC(=O)c1ccc2nc(CCc3ccccc3)oc2c1	?	-	0	0	-
O=C(COC(=O)c1ccc([N+](=O)[O-])s1)Nc1ccccc1	0	0	0	0	0
COCCNC(=S)N/N=C(\C)c1ccc(Cl)c(Cl)c1Cl	0	7.94µM	0	0	3.98µM
SMILES	Tau ThT inhib	Gal4-VP16 FLuc	Tau FP inhib	Tau fluor counter	RORgamma inh
Cc1ccc(NC(=O)C2=C(c3ccccc3)S(=O)(=O)CCS2(=O)=O)cc1	28.2µM	5.01µM	28.2µM	0	0.631µM
Cc1cc(Br)ccc1OCC(=O)NNC(=O)c1cnccn1	0	?	0	0	8.9µM
O=C(Nc1ccncc1NC(=O)c1cccc([N+](=O)[O-])c1)c1cccc([N+](=O)[O-])c1	0	0	0	0	0
Oc1ccc(Cl)cc1-c1cc(-c2ccco2)[nH]n1	0	13µM	?	?	3.5µM
CN(Cc1cccs1)c1ncnc2sccc12	0	1.3µM	0	0	0
CCNC(=S)NNC(=O)c1csc(C)c1	0	?	0	0	12.6µM
CS(=O)(=O)c1nc(-c2ccco2)cc(C(F)(F)F)n1	?	2.8µM	0	0	2.5µM
Cc1ccc(NC(=S)c2ccc(N(C)C)cc2)cc1	?	?	0	0	10µM
CCNC(=O)Oc1ccc[nH]c1=O	?	?	?	0	0
Cc1cc(C(=O)CSc2nc(N)cc(=O)[nH]2)c(C)n1-c1ccc(OC(F)F)cc1	0	10µM	0	0	0
Cc1ccc(/C=N/n2c(-c3ccncc3)n[nH]c2=S)s1	0	0	0	0	?
CCc1ccc(OCC(=O)O/N=C(\N)c2ccccn2)cc1	0	0	0	0	0
COc1ccc(/C=C/C(=O)NC(=S)N2CCSCC2)cc1	0	13µM	0	0	3.5µM
O=C(NCc1ccccn1)C1(C(F)(F)F)CC(CCCO)CCCO1 (centres undefined)	-	0	-	-	0
Cc1cccc(/C(N)=N/OC(=O)c2ccc(Br)o2)c1	?	?	0	0	13µM
CCOc1ccc(OCC)c(NC(=O)c2cc(S(=O)(=O)N3CCc4ccccc43)cn2C)c1	0	-	0	?	-
O=S(=O)(Nc1nc2ccccc2nc1Nc1ccccc1Br)c1ccccc1	0	-	0	0	-
Cc1nn2c(=O)cc(COC(=O)c3ccccc3NC(=O)c3cccs3)nc2s1	0	-	0	0	-
CCC/C=C(\CCC)C(NC(=O)Oc1ccc(F)cc1)c1ccc(C(=O)OC)cc1 (centres undefined)	0	0	0	0	0
Cc1cccc2sc(NC(=O)C3CSC4(C)CCC(=O)N34)nc12 (centres undefined)	-	0	-	-	0
COc1ccc(NC(=O)Cn2c(=O)n(Cc3ccccc3OC)c(=O)c3cccnc32)cc1Cl	0	-	25.1µM	0	-
O=C(NN1C(=O)/C(=C/C=C/c2ccco2)SC1=S)c1ccccc1O	7.1µM	0	?	?	0
CN=c1scc(-c2ccc(F)cc2)n1/N=C/c1ccc(O)c(O)c1	10µM	0.794µM	0	17.8µM[quencher]	0.112µM
COC(=O)c1ccc(N/C=C\C(=O)c2ccc3c(c2)OCO3)cc1	0	0	0	0	0
COc1cccc(/C=C/C(=O)Nc2ccc3nc(N4CCN(C)CC4)cc(C)c3c2)c1OC	5µM	-	0	8.9µM[quencher]	-
SMILES	Tau ThT inhib	Gal4-VP16 FLuc	Tau FP inhib	Tau fluor counter	RORgamma inh
C(=N\Nc1nc(-c2ccccc2)cs1)/c1ccncc1	15.8µM	0	0	12.6µM[quencher]	0
CCC(=O)c1ccc(NC(C)=O)cc1O	0	0	0	0	0
O=c1c2c(-c3ccccc3)csc2nc2c3ccccc3c(NCCN3CCOCC3)nn12	?	3.2µM	?	0	1.6µM
C#CCN1C(=O)C(O)(CC(=O)c2ccc(OC)c(OC)c2)c2cc(Br)ccc21 (centres undefined)	0	-	0	0	-
Cn1cccc1/C=C1\SC(=S)N(NC(=O)c2ccc(F)cc2)C1=O	3.5µM	16µM	0	?	0
CC(C)C[C@H](NC(=O)c1nc[nH]c1C(=O)NC(c1ccccc1)c1ccccc1)C(=O)OC(C)(C)C	0	3.5µM	?	0	0.71µM
C=C1C2CC[C@@]3(C)C(c4ccoc4)OC(=O)C[C@@]13OC1CC(=O)C(C)(C)C(CC(=O)OC)[C@]12C (some centres undefined)	0	0	0	0	0
COc1ccc(C2CC(c3ccc(Cl)cc3)Nc3nc(NC(=O)c4ccco4)nn32)cc1 (centres undefined)	0	0.16µM	0	0	0.71µM
Cc1oc(-c2ccccc2F)nc1CSCC(=O)NCc1ccccc1	0	-	0	0	-
Nc1cc([N+](=O)[O-])ccc1Nc1ccc(O)cc1	13µM	0	?	20µM[quencher]	0
Cc1ccc(C)c(S(=O)(=O)n2nc(C)c(S(=O)(=O)N3CCCCCC3)c2C)c1	0	-	0	0	-
COc1ccc(C(=O)O/N=C(\N)c2ccccc2)c(OC)c1	?	8.91µM	0	0	4.47µM
